Laboratory results taken from PubChem BioAssay AID687001 (Broad Institute, 2013).
Potency and affinity values are given separately. Calls of active or inactive are those of the source.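 How the source made its calls: active means signal-lowering compounds whose fitted half-maximal concentration is at or below twice the top tested dose in every run; inconclusive means runs disagree, flat 30 to 70% inhibition, or poor curve fit; inactive means the rest.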

Molecular target: Protein S100-A4 (Homo sapiens) (UniProt P26447)
Sequence (P26447 whole entry, looked up): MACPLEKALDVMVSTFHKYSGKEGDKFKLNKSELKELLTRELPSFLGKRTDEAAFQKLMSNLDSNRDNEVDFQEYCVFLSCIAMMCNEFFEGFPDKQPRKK
Assay: human S100A4 peptide interaction inhibition curves – biochemical, fluorescence polarization, cherry-picked hits, dose response (AID 687001);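 further: 0% = DMSO neutral control wells and -100% = TFP positive control wells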
Details: FP, S100A4/TAMRA-myosin IIA peptide binding; series mostly up to 11 µM; activity change, negative = inhibition: at the top concentration

Activity change, negative = inhibition, inactive:
CCCCOc1ccc(S(=O)(=O)N2CCN(c3ccc(N4CCN(CC)CC4)nn3)CC2)cc1 1.2%
CC(C)CN1CCC(=O)N([C@H](COc2ccccc2)c2ccccc2)CC1 1.29%
Cc1ccc(S(=O)(=O)NCC[C@@H]2CC[C@H](NC(=O)Nc3cccc(F)c3)[C@@H](CO)O2)cc1 0.251%
Cc1ccc(C2CC(=O)NC(SCCC(C)C)=C2C#N)cc1 (centres undefined) -5.51%
CCCC(=O)Nc1ccc2c(c1)OC[C@H](C)NC[C@H](C)[C@H](OC)CN(C)C2=O -2.13%
CO[C@H]1CN(C)C(=O)c2ccc(NC(=O)C3CCCCC3)cc2OC[C@@H](C)N(Cc2nccs2)C[C@@H]1C 3.38%
C[C@@H]1CN([C@@H](C)CO)S(=O)(=O)c2ccc(Br)cc2O[C@@H]1CN(C)Cc1ccncc1 5.78%
Nc1[nH]c(C(=O)c2ccccc2)c(-c2ccccc2C(F)(F)F)c1C(=O)NCc1cccc2ccccc12 7.4%
COC(=O)[C@@H]1[C@@H](CO)[C@@H]2Cn3c(ccc(-c4ccccc4)c3=O)[C@@H]2N1C(=O)CC1CC1 7.03%
Cc1ccc(S(=O)(=O)Nc2ccc3c(c2)nc(CCN2CCN(c4ccccn4)CC2)n3C)cc1 1.65%
O=C(c1ccc2c(c1)OCO2)N1CC(=O)N2[C@@H](CO)[C@H](c3ccc(C#Cc4ccccc4)cc3)[C@@H]2C1 11.1%
O=C(C[C@H]1C[C@H]2c3cc(NC(=O)Cc4ccncc4)ccc3O[C@H]2[C@H](CO)O1)NCc1ccccn1 10.1%
Cn1c2ccccc2c(=O)c2ccc(C#Cc3ccc(N)cc3)cc21 35.4%
CN1CCN(S(=O)(=O)c2cccc(C(=O)NC3CCCC3)c2)CC1 -3.62%
COc1cccc(C2c3[nH]c4ccccc4c3C[C@H]3C(=O)N(C)CC(=O)N23)c1 (some centres undefined) -3.55%
Cc1cnc(CN(C)C(=O)C2CCC(=O)N(CCc3ccccc3)C2)[nH]1 (centres undefined) -4.36%
C[C@@H]1CN([C@H](C)CO)C(=O)c2ccccc2-c2ccccc2CO[C@H]1CN(C)C(=O)Oc1ccccc1 -2.82%
CCN(CC(=O)Nc1ccccc1C(F)(F)F)C(=O)c1ccc(NC(=O)c2cccs2)cc1 0.852%
C[C@@H]1ON(C)[C@H]2C[C@H]3c4[nH]c5ccccc5c4CCN3C(=O)[C@@H]12 8.57%
O=C(NNC(=O)c1ccccc1F)c1cccc(-n2cccc2)c1 5.6%
S=c1[nH]nc(Nc2cccc3ccccc23)s1 -1.11%
O=C(C[C@H]1CC[C@H]2NC[C@H](O)COC[C@@H]2O1)NCCN1CCCCC1 0.797%
Cn1c(=O)oc2cc(S(=O)(=O)NCc3ccc(Cl)cc3)ccc21 -0.477%
COC(=O)c1c(NC(=O)CCN2CCOCC2)sc2c1CCCC2 -2.61%
C[C@@H]1CN([C@H](C)CO)C(=O)c2cccc(NC(=O)c3ccncc3)c2O[C@@H]1CN(C)C -1.43% [at 10 µM]
COc1ccc(C(C)(O)c2nc(-c3cccs3)cs2)cc1 (centres undefined) -1.36%
CCN(CC)C(=O)c1ccccc1NS(=O)(=O)c1cccs1 1.48%
CN(C)CC/C=C1/c2ccccc2COc2ccc(CC(=O)O)cc21 -4.99%
CCCNC(=O)[C@@H]1[C@@H](CO)[C@@H]2Cn3c(cccc3=O)[C@@H]2N1C(=O)C1CCC1 2.72%
CC(C)(C)c1cc(CCC(=O)N2CCC2)cc(C(C)(C)C)c1O -0.818%
COc1ccccc1N(C)S(=O)(=O)c1ccc(C(=O)NCC2CCCCC2)cc1 11.9%
C[C@@H](NC(=O)C[C@@H]1CC[C@H](NC(=O)C2CCC2)[C@H](CO)O1)c1ccccc1 0.215%
C[C@@H]1CN([C@H](C)CO)C(=O)c2cc(N(C)C)ccc2O[C@@H](C)CCCCO[C@@H]1CN(C)C(=O)NC1CCCCC1 18.6%
CO[C@@H]1CN(C)C(=O)c2ccc(NC(=O)c3ccc4c(c3)OCO4)cc2OC[C@@H](C)N(Cc2ccc3c(c2)OCO3)C[C@H]1C 3.91%
O=C(CSc1nnc(NC(=O)C2CC2)s1)NCc1ccccc1Cl -2.66%
COc1ccc(/C=C(\C#N)C(=O)c2cccn2C)cc1 -18%
CCn1c(SCC(=O)O)nnc1-c1ccc2[nH]c(C)c(C)c2c1 -3.04%
Cc1csc(=O)n1CC(=O)OCc1nnc(-c2ccc(Cl)cc2)o1 20.9%
CO[C@@H]1CN(C)C(=O)c2cc(NC(C)=O)ccc2OC[C@H](C)N(Cc2cncnc2)C[C@H]1C -1.37%
